FMDV antiviral – antivirals against foot and mouth disease virus | 410,000 compounds, 1.2% hits | Potency, µM (top dose mostly 57.9 µM), usual class: inhibitors | FMDV antiviral cell-based qHTS; calls by dose curve; tested in HEK293T cells; note: read-out not given here; nearly all actives have a fitted effect of over 45% in size
Lassa entry inh – blocks Lassa virus binding to or entry into cells. Lassa virus pseudotype entry inhibition, cell reporter. Potency, µM (doses to about 37.9 µM), most hits filed as inhibitors. 300,000 compounds, 1.2% hits. AID 540256; calls by dose curve; tested in HEK293 cells; note: nearly all actives have a fitted effect of over 50% in size
MARV entry inh – inhibitors of Marburg virus binding or cell entry | Potency, µM (titrated, usually from 37.8 µM), usual class: inhibitors | Marburg virus pseudotyped entry inhibition, cell reporter | 300,000 compounds, 1.8% hits; calls by dose curve; tested in HEK293 cells
HCV inh – blocks hepatitis C virus; 340,000 compounds, 3.4% hits; Potency, µM (highest dose often 41.8 µM), usual class: inhibitors; AID 651820; Huh7.5.1 HCVcc-Cre infection, luciferase reporter, 44 h; active = well fitted inhibition curve with a large enough effect; inconclusive = small, poorly fitted or top-dose-only effect, or another doubt; inactive = no such curve, though single readings can be large or run the other way
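Cells seeded at 1,000/well and cultured 4 h, then compounds added followed by HCVcc-Cre virus (~0.5 moi). After 44 h further culture, luciferase substrate was added, plates held 15 min at room temperature, and luminescence read for 15 sec.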
Shiga inhibitor – blocks Shiga toxin action in Vero cells. Vero cells, Shiga toxin protein synthesis inhibition reporter. inhibition, % at 38.7 µM. 290,000 compounds, 9.2% hits; in the data active = inhibition mostly above about 28%, no sharp cut-off; inactive = mostly below about 43%
Cycloheximide cs – affects cycloheximide protein synthesis inhibition readout, counter-screen; cell reporter, cycloheximide protein synthesis inhibition counterscreen; AID 2314; 300,000 compounds, 12% hits; max response, %; in the data active = max response mostly above about 13%, no sharp cut-off; inactive = mostly below about 14%; note: read at 38.3 µM for the half of the compounds with a filed dose
Large screens that a line does not name were inactive. Most compounds without a hit are left out; they make up all but 13% or so of the library.

CSCC[C@@H](C(=O)Nc1cccc(F)c1)N1Cc2ccccc2C1=O	none (no result: HCV inh, Shiga inhibitor, Cycloheximide cs)
CCOC(=O)c1c(/N=C/c2ccc(C)cc2O)sc2c1CCN(C)C2	HCV inh inconclusive
O=c1c(=Nc2ccccc2O)c(=O)c2ccccc12	Shiga inhibitor 108.5, Cycloheximide cs 21.5
COc1cc(N)ccc1NC(=O)c1cc2ccccc2o1	Shiga inhibitor 63.8, Cycloheximide cs 41.9 (no result: Lassa entry inh, MARV entry inh)
CC1(C)CC(=O)C=C(CN2C(=O)c3ccccc3C2=O)C1=O	none (no result: Lassa entry inh, MARV entry inh, Shiga inhibitor, Cycloheximide cs)
COc1cc(NC(=O)Nc2cccc([N+](=O)[O-])c2)cc(OC)c1	none
COc1ccc(C(=O)Nc2ccc3ccccc3n2)c(OC)c1OC	HCV inh inconclusive, Shiga inhibitor 74, Cycloheximide cs 51 (no result: Lassa entry inh, MARV entry inh)
CCc1ccc(C(=O)N/N=C/c2ccc(Cl)cc2Cl)nc1	Cycloheximide cs 18 (no result: FMDV antiviral, Lassa entry inh, MARV entry inh)
Cc1ccccc1NC(=O)c1ccc2ccccc2c1	Lassa entry inh inconclusive, Shiga inhibitor 92, Cycloheximide cs 30
CCN1CCN(c2nc(Nc3cccc(OC)c3)nc(N)c2[N+](=O)[O-])CC1	HCV inh inconclusive (no result: Lassa entry inh, MARV entry inh)
CC(=O)c1ccc(NC(=O)c2cc(CC(C)C)nc3ccccc23)cc1	HCV inh inconclusive, Shiga inhibitor 81.7, Cycloheximide cs 47.7 (no result: Lassa entry inh, MARV entry inh)
O=C1CC(c2ccc(OCCCCCOc3ccc(C4CC(=O)NC4=O)cc3)cc2)C(=O)N1 (stereo not drawn)	FMDV antiviral 28µM, Lassa entry inh inconclusive, MARV entry inh inconclusive, HCV inh inconclusive
CCOc1ccccc1NC(=O)c1cccc2ccccc12	HCV inh inconclusive (no result: Shiga inhibitor)
CCc1ccccc1NC(=O)N[C@@H](C)C(=O)O	none
CCN(CC)CCCNC(=O)c1cc(Nc2ccc(OC)cc2OC)nc2ccccc12	none (no result: Lassa entry inh, MARV entry inh)
Cc1ccc(NS(=O)(=O)c2cc(C(=O)Nc3cccc([N+](=O)[O-])c3)ccc2C)cc1	Lassa entry inh 18.4µM, MARV entry inh inconclusive, HCV inh inconclusive
COc1cc(Cl)c(C)cc1NC(=O)Cc1cccs1	HCV inh 3.5µM
COc1ccc(Cl)cc1-c1nc(-c2ccc(NC(=O)c3cccs3)cc2)no1	Lassa entry inh inconclusive, MARV entry inh inconclusive, HCV inh inconclusive, Shiga inhibitor 34.3, Cycloheximide cs 85.2
Cc1ccc(C)c(N2CCN(c3cnn(-c4nc5ccccc5s4)c(=O)c3Cl)CC2)c1	MARV entry inh inconclusive, Shiga inhibitor 138, Cycloheximide cs 64
CC(=O)OC1CC[C@@]2(C)C3CC(=O)[C@]4(C)C(C(C)=O)=CCC4C3CC[C@H]2C1 (stereo partly drawn)	none (no result: Lassa entry inh, MARV entry inh, HCV inh, Shiga inhibitor, Cycloheximide cs)
CCCc1nc2oc3c(Cl)ncnc3c2c2c1CCCC2	FMDV antiviral 14.1µM
Cc1oc(C)c2c(=O)cc(-c3ccc4c(c3)OCO4)cc(OC(=O)c3cccc(Br)c3)c12	none (no result: HCV inh, Shiga inhibitor, Cycloheximide cs)
COc1ccc(NC(=O)CCS(=O)(=O)c2nc(-c3ccc4c(c3)OCO4)cc(C(F)(F)F)n2)cc1OC	none (no result: HCV inh, Shiga inhibitor, Cycloheximide cs)
O=C(c1ccccc1)c1ccc(OCC(O)CN2CCOCC2)cc1 (stereo not drawn)	none (no result: Shiga inhibitor, Cycloheximide cs)
Cc1ccc(SCC(=O)c2ccc(CC(=O)O)s2)cc1	Lassa entry inh inconclusive, Cycloheximide cs 19.5
Cc1ccc(OCC(=O)Nc2nnc(C3CCCO3)s2)c(Br)c1 (stereo not drawn)	HCV inh inconclusive, Shiga inhibitor 70 (no result: Lassa entry inh)
O=C(NCc1cn(-c2ccccc2)nc1-c1ccccc1)c1cc([N+](=O)[O-])cc([N+](=O)[O-])c1	FMDV antiviral inconclusive

Assay outcomes (PubChem)
